Assay results from the supplement of paper PMC11732987, “Enantioselective OTUD7B fragment discovery through chemoproteomics screening and high-throughput optimisation” (Communications Chemistry, 2025).

Key:
Assay in all cases: log2 ratio of Biotin-Ahx-Ub-VS probe labelling (fragment/DMSO); higher = less target engagement (more negative = stronger competition), active = hit call of the paper (q ≤ 0.05, log2 ratio ≤ -1)
Conditions in all cases: compound concentration: 200 uM; treatment time: 3 h
USP19 = biological target: T1, USP19 (UniProt O94966)
T1 sequence (whole entry): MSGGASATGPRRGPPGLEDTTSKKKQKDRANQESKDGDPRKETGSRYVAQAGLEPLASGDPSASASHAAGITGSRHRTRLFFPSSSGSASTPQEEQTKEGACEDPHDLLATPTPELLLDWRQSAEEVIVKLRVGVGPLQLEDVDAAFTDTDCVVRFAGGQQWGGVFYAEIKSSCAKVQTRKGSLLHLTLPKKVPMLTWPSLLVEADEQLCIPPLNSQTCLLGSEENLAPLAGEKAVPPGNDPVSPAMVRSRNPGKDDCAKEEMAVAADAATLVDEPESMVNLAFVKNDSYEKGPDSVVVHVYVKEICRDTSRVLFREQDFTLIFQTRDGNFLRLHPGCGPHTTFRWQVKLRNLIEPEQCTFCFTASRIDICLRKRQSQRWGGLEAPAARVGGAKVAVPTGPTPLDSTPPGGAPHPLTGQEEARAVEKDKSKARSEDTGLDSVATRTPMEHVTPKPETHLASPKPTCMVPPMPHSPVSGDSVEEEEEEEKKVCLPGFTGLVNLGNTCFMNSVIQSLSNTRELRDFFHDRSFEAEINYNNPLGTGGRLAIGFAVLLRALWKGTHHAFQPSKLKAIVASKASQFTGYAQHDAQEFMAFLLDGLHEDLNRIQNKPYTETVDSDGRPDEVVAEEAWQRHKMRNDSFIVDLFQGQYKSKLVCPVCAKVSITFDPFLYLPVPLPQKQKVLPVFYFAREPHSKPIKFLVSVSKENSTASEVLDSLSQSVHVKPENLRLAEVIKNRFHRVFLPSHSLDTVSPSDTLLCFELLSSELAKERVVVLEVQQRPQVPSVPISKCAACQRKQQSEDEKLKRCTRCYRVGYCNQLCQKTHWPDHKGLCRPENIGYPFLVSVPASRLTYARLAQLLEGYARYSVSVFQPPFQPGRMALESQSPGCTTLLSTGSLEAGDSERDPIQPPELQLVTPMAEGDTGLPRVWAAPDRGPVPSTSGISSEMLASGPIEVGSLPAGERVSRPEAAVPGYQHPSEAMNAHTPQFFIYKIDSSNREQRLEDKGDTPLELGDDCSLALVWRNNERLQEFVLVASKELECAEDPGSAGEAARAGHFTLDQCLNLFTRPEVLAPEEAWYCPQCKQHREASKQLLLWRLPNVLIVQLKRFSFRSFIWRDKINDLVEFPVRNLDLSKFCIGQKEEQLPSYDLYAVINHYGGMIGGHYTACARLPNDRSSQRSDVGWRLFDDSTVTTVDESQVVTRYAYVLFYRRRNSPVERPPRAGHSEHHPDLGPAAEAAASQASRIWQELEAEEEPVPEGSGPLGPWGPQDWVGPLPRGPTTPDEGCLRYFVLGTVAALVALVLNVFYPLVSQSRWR
In short: (§1)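 The table lists average log2 ratios of fragment over vehicle, from an unpaired t-test on global-median-normalised Spectronaut label-free quantities. Proteins with ≥2 unique peptides were used. Samples were HEK293T lysate (495 µg) treated in triplicate with fragment at 200 µM or vehicle for 3 h, then with Biotin-Ahx-Ub-VS (0.5 µM final) for 1 h, with labelled DUBs NeutrAvidin-enriched and run by diaPASEF LC-MS/MS.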

USP22 = biological target: T2, USP22 (UniProt Q9UPT9)
T2 sequence (whole entry): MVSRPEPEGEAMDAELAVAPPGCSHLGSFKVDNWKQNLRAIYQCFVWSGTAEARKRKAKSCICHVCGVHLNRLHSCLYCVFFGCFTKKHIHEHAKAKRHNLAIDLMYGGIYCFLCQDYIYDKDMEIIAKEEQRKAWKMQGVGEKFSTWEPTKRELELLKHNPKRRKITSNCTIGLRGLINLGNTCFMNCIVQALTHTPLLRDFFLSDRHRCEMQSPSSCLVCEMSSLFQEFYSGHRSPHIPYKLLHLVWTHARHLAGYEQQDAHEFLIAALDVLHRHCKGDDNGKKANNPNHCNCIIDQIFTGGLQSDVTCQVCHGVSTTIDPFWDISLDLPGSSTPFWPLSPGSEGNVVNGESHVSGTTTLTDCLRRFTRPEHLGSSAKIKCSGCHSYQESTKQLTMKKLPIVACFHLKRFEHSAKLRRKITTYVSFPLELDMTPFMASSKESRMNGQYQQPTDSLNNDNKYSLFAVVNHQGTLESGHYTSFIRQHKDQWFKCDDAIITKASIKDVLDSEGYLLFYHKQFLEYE
In short: as §1

USP24 = USP24 (UniProt Q9UPU5)
In short: as §1

USP25 = biological target: T3, USP25 (UniProt Q9UHP3)
T3 sequence (whole entry): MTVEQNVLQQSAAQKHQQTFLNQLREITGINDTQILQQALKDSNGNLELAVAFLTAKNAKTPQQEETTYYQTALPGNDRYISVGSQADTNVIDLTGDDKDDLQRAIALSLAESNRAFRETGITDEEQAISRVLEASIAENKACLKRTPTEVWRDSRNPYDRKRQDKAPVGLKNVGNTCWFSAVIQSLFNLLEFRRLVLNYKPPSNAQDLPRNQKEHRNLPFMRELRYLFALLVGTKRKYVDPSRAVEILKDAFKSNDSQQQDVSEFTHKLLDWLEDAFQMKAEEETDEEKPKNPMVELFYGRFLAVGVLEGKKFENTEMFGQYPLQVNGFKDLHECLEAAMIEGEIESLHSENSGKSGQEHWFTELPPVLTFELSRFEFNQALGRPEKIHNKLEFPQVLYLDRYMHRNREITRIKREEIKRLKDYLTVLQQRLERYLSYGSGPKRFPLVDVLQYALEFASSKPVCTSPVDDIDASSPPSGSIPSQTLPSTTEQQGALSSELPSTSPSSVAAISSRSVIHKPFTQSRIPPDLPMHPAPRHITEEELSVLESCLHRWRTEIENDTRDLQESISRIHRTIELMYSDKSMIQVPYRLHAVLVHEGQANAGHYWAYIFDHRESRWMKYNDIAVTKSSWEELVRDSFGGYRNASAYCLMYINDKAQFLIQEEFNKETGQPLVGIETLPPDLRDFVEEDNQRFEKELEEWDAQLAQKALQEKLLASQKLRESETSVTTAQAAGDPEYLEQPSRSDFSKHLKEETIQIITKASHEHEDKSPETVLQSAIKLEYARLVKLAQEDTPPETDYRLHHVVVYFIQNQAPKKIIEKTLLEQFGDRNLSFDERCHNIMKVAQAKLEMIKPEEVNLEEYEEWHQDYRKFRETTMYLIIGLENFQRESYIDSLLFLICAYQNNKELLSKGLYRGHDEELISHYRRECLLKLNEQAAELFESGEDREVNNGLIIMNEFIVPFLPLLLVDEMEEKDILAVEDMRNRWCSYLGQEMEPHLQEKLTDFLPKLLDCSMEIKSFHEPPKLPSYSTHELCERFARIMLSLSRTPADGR
In short: as §1

USP28 = biological target: T4, USP28 (UniProt Q96RU2)
T4 sequence (whole entry): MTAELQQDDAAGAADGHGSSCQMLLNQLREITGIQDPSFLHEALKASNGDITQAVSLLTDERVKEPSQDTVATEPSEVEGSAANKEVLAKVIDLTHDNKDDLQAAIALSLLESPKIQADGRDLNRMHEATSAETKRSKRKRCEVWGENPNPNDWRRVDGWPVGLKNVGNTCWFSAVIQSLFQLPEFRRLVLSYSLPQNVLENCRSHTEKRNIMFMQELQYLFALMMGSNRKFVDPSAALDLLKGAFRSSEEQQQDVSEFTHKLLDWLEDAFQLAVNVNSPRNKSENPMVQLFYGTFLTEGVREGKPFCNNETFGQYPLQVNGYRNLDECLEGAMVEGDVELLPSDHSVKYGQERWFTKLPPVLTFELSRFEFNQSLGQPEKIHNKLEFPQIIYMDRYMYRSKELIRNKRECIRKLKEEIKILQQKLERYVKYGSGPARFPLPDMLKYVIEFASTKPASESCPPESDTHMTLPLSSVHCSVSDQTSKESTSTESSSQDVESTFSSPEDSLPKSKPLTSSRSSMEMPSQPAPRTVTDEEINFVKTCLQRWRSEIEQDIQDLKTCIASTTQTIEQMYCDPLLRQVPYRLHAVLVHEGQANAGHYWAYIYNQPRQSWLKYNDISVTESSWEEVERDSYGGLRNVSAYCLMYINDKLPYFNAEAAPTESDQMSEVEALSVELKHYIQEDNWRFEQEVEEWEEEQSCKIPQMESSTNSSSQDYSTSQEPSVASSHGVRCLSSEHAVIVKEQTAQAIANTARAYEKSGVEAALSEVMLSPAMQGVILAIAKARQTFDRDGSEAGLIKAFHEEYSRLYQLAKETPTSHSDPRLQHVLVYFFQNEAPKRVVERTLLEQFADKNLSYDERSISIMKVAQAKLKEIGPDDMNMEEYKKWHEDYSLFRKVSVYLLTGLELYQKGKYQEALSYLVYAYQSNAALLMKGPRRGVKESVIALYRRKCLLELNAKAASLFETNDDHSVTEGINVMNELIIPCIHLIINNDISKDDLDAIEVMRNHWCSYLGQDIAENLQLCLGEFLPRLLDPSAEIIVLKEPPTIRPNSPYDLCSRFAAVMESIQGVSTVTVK
In short: as §1

Measured: log2 ratio of Biotin-Ahx-Ub-VS probe labelling

USP24, sequence (Q9UPU5 whole entry): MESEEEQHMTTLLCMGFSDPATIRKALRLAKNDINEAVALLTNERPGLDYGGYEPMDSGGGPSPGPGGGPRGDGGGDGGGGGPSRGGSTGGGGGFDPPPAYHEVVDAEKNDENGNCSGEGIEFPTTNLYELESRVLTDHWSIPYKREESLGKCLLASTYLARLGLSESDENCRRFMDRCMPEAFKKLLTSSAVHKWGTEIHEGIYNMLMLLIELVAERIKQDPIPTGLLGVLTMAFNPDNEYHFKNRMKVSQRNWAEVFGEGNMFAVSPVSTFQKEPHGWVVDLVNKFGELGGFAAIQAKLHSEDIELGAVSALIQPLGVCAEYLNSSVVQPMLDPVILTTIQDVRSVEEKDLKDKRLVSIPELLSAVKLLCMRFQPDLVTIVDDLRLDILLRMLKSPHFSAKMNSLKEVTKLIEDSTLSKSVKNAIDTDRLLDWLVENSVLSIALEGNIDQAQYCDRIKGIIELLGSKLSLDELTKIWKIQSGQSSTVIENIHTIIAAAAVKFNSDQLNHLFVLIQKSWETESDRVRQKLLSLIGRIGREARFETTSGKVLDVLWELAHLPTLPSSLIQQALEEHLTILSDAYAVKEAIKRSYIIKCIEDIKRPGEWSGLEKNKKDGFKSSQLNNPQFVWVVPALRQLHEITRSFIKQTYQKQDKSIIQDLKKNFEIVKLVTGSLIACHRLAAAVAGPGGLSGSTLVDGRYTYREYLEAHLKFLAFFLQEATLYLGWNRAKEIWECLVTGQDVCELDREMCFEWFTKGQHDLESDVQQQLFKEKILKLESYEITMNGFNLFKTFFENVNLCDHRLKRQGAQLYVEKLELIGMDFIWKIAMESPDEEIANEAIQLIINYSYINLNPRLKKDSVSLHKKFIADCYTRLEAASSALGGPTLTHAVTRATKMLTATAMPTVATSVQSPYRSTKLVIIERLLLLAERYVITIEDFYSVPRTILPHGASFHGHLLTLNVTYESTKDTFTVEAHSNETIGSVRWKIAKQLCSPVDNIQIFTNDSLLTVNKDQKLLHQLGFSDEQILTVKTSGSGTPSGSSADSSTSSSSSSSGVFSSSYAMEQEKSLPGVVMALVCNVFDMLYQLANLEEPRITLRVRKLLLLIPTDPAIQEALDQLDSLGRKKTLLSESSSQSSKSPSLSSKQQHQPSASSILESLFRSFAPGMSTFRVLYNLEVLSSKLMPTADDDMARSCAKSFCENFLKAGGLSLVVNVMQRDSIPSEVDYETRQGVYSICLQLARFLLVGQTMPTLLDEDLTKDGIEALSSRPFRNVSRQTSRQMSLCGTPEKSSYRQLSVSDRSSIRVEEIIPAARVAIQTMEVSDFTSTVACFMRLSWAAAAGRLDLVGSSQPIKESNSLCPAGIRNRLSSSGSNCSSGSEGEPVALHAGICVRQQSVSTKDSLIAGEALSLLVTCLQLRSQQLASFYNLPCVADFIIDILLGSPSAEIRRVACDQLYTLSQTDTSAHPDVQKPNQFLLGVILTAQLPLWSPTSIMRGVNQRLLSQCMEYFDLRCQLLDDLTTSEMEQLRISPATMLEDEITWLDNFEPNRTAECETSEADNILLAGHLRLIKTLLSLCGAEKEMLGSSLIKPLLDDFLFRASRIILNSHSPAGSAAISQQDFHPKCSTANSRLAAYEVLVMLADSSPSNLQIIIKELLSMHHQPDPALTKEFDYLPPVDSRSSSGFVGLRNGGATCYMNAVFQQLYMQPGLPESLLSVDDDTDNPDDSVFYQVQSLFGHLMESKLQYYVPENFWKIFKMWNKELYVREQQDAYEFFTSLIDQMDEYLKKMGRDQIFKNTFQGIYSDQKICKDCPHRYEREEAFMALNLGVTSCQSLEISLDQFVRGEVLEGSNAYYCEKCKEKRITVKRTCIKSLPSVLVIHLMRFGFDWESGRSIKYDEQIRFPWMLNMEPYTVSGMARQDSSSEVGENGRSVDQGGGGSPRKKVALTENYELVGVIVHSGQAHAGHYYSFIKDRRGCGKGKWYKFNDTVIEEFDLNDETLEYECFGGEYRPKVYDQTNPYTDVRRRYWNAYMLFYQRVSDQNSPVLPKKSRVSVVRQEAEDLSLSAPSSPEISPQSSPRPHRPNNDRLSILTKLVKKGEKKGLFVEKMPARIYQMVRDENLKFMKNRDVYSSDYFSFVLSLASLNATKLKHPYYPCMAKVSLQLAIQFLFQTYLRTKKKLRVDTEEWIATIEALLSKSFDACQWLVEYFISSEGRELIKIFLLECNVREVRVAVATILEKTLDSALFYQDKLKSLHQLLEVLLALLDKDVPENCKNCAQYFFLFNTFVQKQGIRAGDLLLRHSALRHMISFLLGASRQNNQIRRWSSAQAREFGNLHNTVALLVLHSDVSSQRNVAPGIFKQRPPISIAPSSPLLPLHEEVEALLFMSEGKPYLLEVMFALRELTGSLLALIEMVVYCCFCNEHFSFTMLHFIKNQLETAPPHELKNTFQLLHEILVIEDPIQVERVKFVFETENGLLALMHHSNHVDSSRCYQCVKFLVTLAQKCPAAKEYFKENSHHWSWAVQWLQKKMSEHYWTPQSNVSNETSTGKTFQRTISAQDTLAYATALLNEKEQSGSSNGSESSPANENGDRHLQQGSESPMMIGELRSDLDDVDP

CCN(Cc1ccc(C#N)cc1F)C(=O)CCl
inactive: USP19 -0.28 | USP22 -0.094 | USP24 -0.741 | USP25 -0.659 | USP28 -0.624
